According to PubChem BioAssay AID1159580 (chemical genetic matrix, 2015):
In all, about 5,500 compounds went through this assay and about 2,000 (36%) were called active. Not shown: some 18% with an inconclusive outcome. Some of the results follow. Values without a mark were called inactive. No stated cut-off is given here; in the data, active means normalized growth mostly below about 0.91 (no sharp cut-off); inconclusive means no clear call, values can overlap the other calls; inactive means mostly above about 0.92.

Assay: chemical genetic growth profiling, strain panel (AID 1159580);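 further: tested at 20 µM; growth read once vehicle control cultures reached saturation at 30 °C; 1 = growth at the plate median or of vehicle wells; lower values mean less growth of the strain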
Settings: growth OD
[1] = S. cerevisiae deletion strains, locus YAL013W, strain DEP1, active compounds read low
[2] = S. cerevisiae deletion strains, locus YGR229C, strain SMI1, active compounds read low
[3] = S. cerevisiae deletion strains, locus YMR307W, strain GAS1, active compounds read low
[4] = S. cerevisiae deletion strains, locus YNL153C, strain GIM3, active compounds read low
[5] = S. cerevisiae deletion strains, locus YPL241C, strain CIN2, active compounds read low

Question: Which normalized growth [1] does the source give for Nc1nc2c(ncn2C2C[C@H](O)[C@@H](CO)O2)c(=O)[nH]1 (some centres undefined) here?
Answer: 0.995

Question: And the normalized growth (S. cerevisiae deletion strains, locus YBR021W, strain FUR4, active compounds read low)?
Answer: 1

Question: And the normalized growth (S. cerevisiae deletion strains, locus YBR229C, strain ROT2, active compounds read low)?
Answer: 0.997

Question: What about the normalized growth (S. cerevisiae deletion strains, locus YCL029C, strain bik1, active compounds read low) of the same compound?
Answer: 0.573 (active)

Question: What about the normalized growth (S. cerevisiae deletion strains, locus YDL035C, strain GPR1, active compounds read low) of the same compound?
Answer: 1.02

Question: And the normalized growth (S. cerevisiae deletion strains, locus YDL074C, strain BRE1, active compounds read low)?
Answer: 1.02

Question: What about the normalized growth (S. cerevisiae deletion strains, locus YDL101C, strain DUN1, active compounds read low) of the same compound?
Answer: 1

Question: What about the normalized growth (S. cerevisiae deletion strains, locus YDL134C, strain PPH21, active compounds read low) of the same compound?
Answer: 1.01

Question: And the normalized growth (S. cerevisiae deletion strains, locus YDL185W, strain tfp1, active compounds read low)?
Answer: 0.999

Question: What about the normalized growth (S. cerevisiae deletion strains, locus YDL192W, strain arf1, active compounds read low) of the same compound?
Answer: 0.179 (active)

Question: What about the normalized growth (S. cerevisiae deletion strains, locus YDR101C, strain arx1, active compounds read low) of the same compound?
Answer: 0.447 (active)

Question: And the normalized growth (S. cerevisiae deletion strains, locus YDR150W, strain NUM1, active compounds read low)?
Answer: 1.02

Question: What about the normalized growth (S. cerevisiae deletion strains, locus YDR162C, strain NBP2, active compounds read low) of the same compound?
Answer: 1

Question: And the normalized growth (S. cerevisiae deletion strains, locus YDR318W, strain mcm21, active compounds read low)?
Answer: 0.322 (active)

Question: What about the normalized growth (S. cerevisiae deletion strains, locus YDR388W, active compounds read low) of the same compound?
Answer: 0.162 (active)

Question: And the normalized growth (S. cerevisiae deletion strains, locus YDR502C, strain sam2, active compounds read low)?
Answer: 0.359 (active)

Question: And the normalized growth (S. cerevisiae deletion strains, locus YEL061C, strain CIN8, active compounds read low)?
Answer: 0.979

Question: And the normalized growth (S. cerevisiae deletion strains, locus YER110C, active compounds read low)?
Answer: 0.627 (active)

Question: And the normalized growth (S. cerevisiae deletion strains, locus YER155C, strain BEM2, active compounds read low)?
Answer: 0.994

Question: And the normalized growth (S. cerevisiae deletion strains, locus YER167W, strain BCK2, active compounds read low)?
Answer: 1.01

Question: What about the normalized growth (S. cerevisiae deletion strains, locus YGL078C, strain dbp3, active compounds read low) of the same compound?
Answer: 1

Question: What about the normalized growth (S. cerevisiae deletion strains, locus YGL086W, strain mad1, active compounds read low) of the same compound?
Answer: 0.357 (active)

Question: And the normalized growth (S. cerevisiae deletion strains, locus YGL248W, strain PDE1, active compounds read low)?
Answer: 0.996

Question: What about the normalized growth (S. cerevisiae deletion strains, locus YGR078C, strain PAC10, active compounds read low) of the same compound?
Answer: 1

Question: What about the normalized growth (S. cerevisiae deletion strains, locus YGR135W, strain pre9, active compounds read low) of the same compound?
Answer: 0.328 (active)

Question: What about the normalized growth [2] of the same compound?
Answer: 1.01

Question: And the normalized growth (S. cerevisiae deletion strains, locus YGR252W, strain gcn5, active compounds read low)?
Answer: 0.352 (active)

Question: What about the normalized growth (S. cerevisiae deletion strains, locus YHR030C, strain SLT2, active compounds read low) of the same compound?
Answer: 1.01

Question: What about the normalized growth (S. cerevisiae deletion strains, locus YHR079C, strain IRE1 (second series), active compounds read low) of the same compound?
Answer: 0.446 (active)

Question: And the normalized growth (S. cerevisiae deletion strains, locus YHR094C, strain hxt1, active compounds read low)?
Answer: 0.456 (active)

Question: And the normalized growth (S. cerevisiae deletion strains, locus YHR129C, strain ARP1, active compounds read low)?
Answer: 1

Question: What about the normalized growth (S. cerevisiae deletion strains, locus YHR200W, strain rpn10, active compounds read low) of the same compound?
Answer: 0.357 (active)

Question: And the normalized growth (S. cerevisiae deletion strains, locus YIL066C, strain RNR3, active compounds read low)?
Answer: 1.03

Question: What about the normalized growth (S. cerevisiae deletion strains, locus YIL073C, strain SPO22, active compounds read low) of the same compound?
Answer: 1.1

Question: What about the normalized growth (S. cerevisiae deletion strains, locus YIL125W, strain kgd1, active compounds read low) of the same compound?
Answer: 1.01

Question: And the normalized growth (S. cerevisiae deletion strains, locus YIR030C, strain dcg1, active compounds read low)?
Answer: 0.46 (active)

Question: What about the normalized growth (S. cerevisiae deletion strains, locus YJL095W, strain BCK1, active compounds read low) of the same compound?
Answer: 1

Question: And the normalized growth (S. cerevisiae deletion strains, locus YJL134W, strain LCB3, active compounds read low)?
Answer: 1

Question: What about the normalized growth (S. cerevisiae deletion strains, locus YJL168C, strain set2, active compounds read low) of the same compound?
Answer: 0.527 (active)

Question: And the normalized growth (S. cerevisiae deletion strains, locus YJL187C, strain SWE1 (second series), active compounds read low)?
Answer: 1.01

Question: What about the normalized growth (S. cerevisiae deletion strains, locus YJR043C, strain POL32, active compounds read low) of the same compound?
Answer: 1

Question: What about the normalized growth (S. cerevisiae deletion strains, locus YJR075W, strain HOC1, active compounds read low) of the same compound?
Answer: 0.992

Question: And the normalized growth (S. cerevisiae deletion strains, locus YKL009W, strain mrt4, active compounds read low)?
Answer: 1.02

Question: And the normalized growth (S. cerevisiae deletion strains, locus YKL068W, active compounds read low)?
Answer: 1.01

Question: And the normalized growth (S. cerevisiae deletion strains, locus YKL085W, strain MDH1 (second series), active compounds read low)?
Answer: 1.01

Question: And the normalized growth (S. cerevisiae deletion strains, locus YKL085W, strain MDH1, active compounds read low)?
Answer: 1.01

Question: And the normalized growth (S. cerevisiae deletion strains, locus YKL190W, strain CNB1, active compounds read low)?
Answer: 1

Question: And the normalized growth (S. cerevisiae deletion strains, locus YKR001C, strain vps1, active compounds read low)?
Answer: 0.189 (active)

Question: And the normalized growth (S. cerevisiae deletion strains, locus YLR039C, strain RIC1, active compounds read low)?
Answer: 1.02

Question: And the normalized growth (S. cerevisiae deletion strains, locus YLR058C, strain SHM2, active compounds read low)?
Answer: 1

Question: And the normalized growth (S. cerevisiae deletion strains, locus YLR102C, strain apc9, active compounds read low)?
Answer: 0.543 (active)

Question: And the normalized growth (S. cerevisiae deletion strains, locus YLR262C, strain YPT6, active compounds read low)?
Answer: 1.08

Question: And the normalized growth (S. cerevisiae deletion strains, locus YLR268W, strain sec22, active compounds read low)?
Answer: 0.406 (active)

Question: And the normalized growth (S. cerevisiae deletion strains, locus YLR330W, strain CHS5, active compounds read low)?
Answer: 0.995

Question: And the normalized growth (S. cerevisiae deletion strains, locus YLR342W, strain FKS1 (second series), active compounds read low)?
Answer: 1.04

Question: And the normalized growth (S. cerevisiae deletion strains, locus YLR371W, strain rom2, active compounds read low)?
Answer: 0.391 (active)

Question: What about the normalized growth (S. cerevisiae deletion strains, locus YLR418C, strain cdc73, active compounds read low) of the same compound?
Answer: 0.261 (active)

Question: What about the normalized growth (S. cerevisiae deletion strains, locus YML016C, strain PPZ1, active compounds read low) of the same compound?
Answer: 1.01

Question: And the normalized growth (S. cerevisiae deletion strains, locus YML032C, strain rad52, active compounds read low)?
Answer: 0.408 (active)

Question: What about the normalized growth (S. cerevisiae deletion strains, locus YML124C, strain tub3, active compounds read low) of the same compound?
Answer: 0.554 (active)

Question: What about the normalized growth (S. cerevisiae deletion strains, locus YMR078C, strain ctf18, active compounds read low) of the same compound?
Answer: 0.852 (active)

Question: What about the normalized growth (S. cerevisiae deletion strains, locus YMR223W, strain ubp8, active compounds read low) of the same compound?
Answer: 0.315 (active)

Question: And the normalized growth (S. cerevisiae deletion strains, locus YMR263W, strain SAP30, active compounds read low)?
Answer: 1.01

Question: What about the normalized growth [3] of the same compound?
Answer: 1.01

Question: What about the normalized growth (S. cerevisiae deletion strains, locus YNL067W, strain RPL9B, active compounds read low) of the same compound?
Answer: 1.01

Question: What about the normalized growth (S. cerevisiae deletion strains, locus YNL128W, strain TEP1, active compounds read low) of the same compound?
Answer: 1

Question: What about the normalized growth [4] of the same compound?
Answer: 1.01

Question: What about the normalized growth (S. cerevisiae deletion strains, locus YNL233W, strain BNI4, active compounds read low) of the same compound?
Answer: 1

Question: And the normalized growth (S. cerevisiae deletion strains, locus YNL250W, strain rad50, active compounds read low)?
Answer: 1.02

Question: What about the normalized growth (S. cerevisiae deletion strains, locus YNL271C, strain bni1, active compounds read low) of the same compound?
Answer: 1.02

Question: And the normalized growth (S. cerevisiae deletion strains, locus YNL298W, strain CLA4, active compounds read low)?
Answer: 1.03

Question: What about the normalized growth (S. cerevisiae deletion strains, locus YNL307C, strain MCK1, active compounds read low) of the same compound?
Answer: 0.222 (active)

Question: And the normalized growth (S. cerevisiae deletion strains, locus YNL322C, strain KRE1, active compounds read low)?
Answer: 1

Question: And the normalized growth (S. cerevisiae deletion strains, locus YNR052C, strain pop2, active compounds read low)?
Answer: 0.137 (active)

Question: What about the normalized growth (S. cerevisiae deletion strains, locus YOL006C, strain TOP1, active compounds read low) of the same compound?
Answer: 1.04

Question: And the normalized growth (S. cerevisiae deletion strains, locus YOL012C, strain htz1)?
Answer: 2.5 [resistant] (active)

Question: And the normalized growth (S. cerevisiae deletion strains, locus YOL147C, strain pex11, active compounds read low)?
Answer: 0.451 (active)

Question: And the normalized growth (S. cerevisiae deletion strains, locus YOR061W, strain CKA2, active compounds read low)?
Answer: 0.998

Question: What about the normalized growth (S. cerevisiae deletion strains, locus YOR069W, strain VPS5, active compounds read low) of the same compound?
Answer: 1

Question: And the normalized growth (S. cerevisiae deletion strains, locus YOR136W, strain idh2, active compounds read low)?
Answer: 0.531 (active)

Question: And the normalized growth (S. cerevisiae deletion strains, locus YOR144C, strain elg1, active compounds read low)?
Answer: 0.619 (active)

Question: What about the normalized growth (S. cerevisiae deletion strains, locus YOR184W, strain ser1, active compounds read low) of the same compound?
Answer: 1.02

Question: And the normalized growth (S. cerevisiae deletion strains, locus YOR316C, strain cot1, active compounds read low)?
Answer: 0.416 (active)

Question: And the normalized growth (S. cerevisiae deletion strains, locus YPL055C, strain LGE1, active compounds read low)?
Answer: 0.976

Question: And the normalized growth [5]?
Answer: 0.98

Question: And the normalized growth (S. cerevisiae deletion strains, locus YPR119W, strain clb2, active compounds read low)?
Answer: 0.645 (active)

Question: What about the normalized growth (S. cerevisiae deletion strains, locus YPR141C, strain kar3, active compounds read low) of the same compound?
Answer: 1.02

Question: And the normalized growth (S. cerevisiae deletion strains, locus YPR163C, strain tif3, active compounds read low)?
Answer: 0.37 (active)

Question: And the normalized growth (S. cerevisiae deletion strains, locus YPR167C, strain met16, active compounds read low)?
Answer: 0.33 (active)

Question: And the normalized growth (S. cerevisiae deletion strains, strain wtn01, active compounds read low)?
Answer: 0.229 (active)

Question: What about the normalized growth (S. cerevisiae strains, strain wild type, active compounds read low) of the same compound?
Answer: 0.984

Question: Which normalized growth [1] does the source give for Nc1ncnc2c1ncn2[C@@H]1O[C@H](COP(=O)(O)OP(=O)(O)OP(=O)(O)OP(=O)(O)OC[C@@H]2O[C@H](n3cnc4c(N)ncnc43)C(O)[C@@H]2O)[C@H](O)C1O (some centres undefined) here?
Answer: 1

Question: What about the normalized growth (S. cerevisiae deletion strains, locus YAL040C, strain CLN3, active compounds read low) of the same compound?
Answer: 1.01

Question: And the normalized growth (S. cerevisiae deletion strains, locus YCL061C, strain MRC1 (second series), active compounds read low)?
Answer: 0.992

Question: And the normalized growth (S. cerevisiae deletion strains, locus YDR363W, strain ESC2, active compounds read low)?
Answer: 1.04

Question: What about the normalized growth (S. cerevisiae deletion strains, locus YER002W, strain NOP16, active compounds read low) of the same compound?
Answer: 1.03

Question: What about the normalized growth [2] of the same compound?
Answer: 1.03

Question: What about the normalized growth [3] of the same compound?
Answer: 1.03

Question: And the normalized growth [4]?
Answer: 0.993

Question: And the normalized growth (S. cerevisiae deletion strains, locus YNL175C, strain NOP13, active compounds read low)?
Answer: 0.997

Question: And the normalized growth (S. cerevisiae deletion strains, locus YNL197C, strain WHI3, active compounds read low)?
Answer: 0.974

Question: What about the normalized growth (S. cerevisiae deletion strains, locus YNL224C, strain SQS1, active compounds read low) of the same compound?
Answer: 1

Question: And the normalized growth (S. cerevisiae deletion strains, locus YOR083W, strain WHI5 (second series), active compounds read low)?
Answer: 0.996

Question: And the normalized growth [5]?
Answer: 0.999
